Source: PubChem BioAssay (National Center for Advancing Translational Sciences (NCATS))
FLuc counter – inhibits or activates purified firefly luciferase, miR-21 counter-screen; purified FLuc, Km substrates, luminescence inhibition; P08659; 6.9% of 360,000 active; Potency, µM (top dose mostly 57.5 µM), inactives show at the top dose activity change, negative = inhibition, usual class: inhibitors;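 note: plate controls were vehicle for no effect and reference inhibitor for full effect; nearly all actives have a fitted effect of over 55% in size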
Target sequence (P08659 whole entry, looked up): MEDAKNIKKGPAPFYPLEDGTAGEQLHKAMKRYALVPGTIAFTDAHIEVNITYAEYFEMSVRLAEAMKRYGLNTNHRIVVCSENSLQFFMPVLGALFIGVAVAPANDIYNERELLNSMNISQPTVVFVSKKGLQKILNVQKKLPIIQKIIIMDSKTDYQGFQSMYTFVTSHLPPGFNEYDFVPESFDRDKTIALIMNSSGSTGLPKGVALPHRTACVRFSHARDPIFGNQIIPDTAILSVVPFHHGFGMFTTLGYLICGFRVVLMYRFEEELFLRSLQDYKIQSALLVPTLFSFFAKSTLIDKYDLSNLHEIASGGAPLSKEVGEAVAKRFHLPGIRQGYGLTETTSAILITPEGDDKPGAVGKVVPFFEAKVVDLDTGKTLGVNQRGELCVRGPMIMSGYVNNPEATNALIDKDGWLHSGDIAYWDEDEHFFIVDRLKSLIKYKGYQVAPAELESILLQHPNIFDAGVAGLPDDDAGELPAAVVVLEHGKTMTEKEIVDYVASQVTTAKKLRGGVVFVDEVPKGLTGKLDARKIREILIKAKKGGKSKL
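Purified P. pyralis luciferase, 10 nM final, with Km-level 10 uM D-luciferin and 10 uM ATP in 50 mM Tris acetate pH 7.5, 10 mM Mg acetate, 0.01% Tween-20, 0.05% BSA; 6-point qHTS titration about 60 µM downward; luminescence read.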
KinaseGlo FLuc – counter-screen: inhibitors of Kinase-Glo firefly luciferase | Kinase-Glo luciferase, ATP luminescence, 8 min | Potency, µM (doses to about 38.3 µM), for the others: top-dose activity change, negative = inhibition, usual class: inhibitors | 0.28% of 200,000 active | AID 1379; note: % is set by controls: 0 for no effect and ±100 for the full control effect; nearly all actives have a fitted effect of over 60% in size
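Substrate mix (final 50 mM imidazole pH 7.2, 50 mM KCl, 7 mM MgCl2, 10 uM ATP, 0.01% Tween 20, 0.05% BSA) plus pin-tool compound, then Kinase-Glo detection mix; 8 min ambient, luminescence read.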
Rab9 prom act – activates the Rab9 promoter. Huh7 Rab9 promoter-luciferase reporter, luminescence, 24 h. 2.8% of 320,000 active. Potency, µM (titrated, usually from 9.22 µM), without a hit: at the top dose activation, negative = inhibition, most hits filed as activators; note: % of control where 0% means no effect; nearly all actives have a fitted effect of over 60% in size
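Cell-based reporter: Huh7 stable for Rab9 promoter-driven luciferase, plated in reduced-serum medium with 10% FBS at 1500 cells/well, compound-treated 24 h at 37 °C, luminescence read after 10 min reagent.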
ELG1 genotoxic – genotoxicity induction in ELG1-luciferase HEK293T cells. HEK293T ELG1-luciferase reporter, luminescence, 16 h. 1.3% of 330,000 active. AID 504466. Potency, µM (top dose mostly 46 µM), inactives show top-dose activity change, positive = activation, actives largely listed as activators; note: % of control where 0% means no effect; nearly all actives have a fitted effect of over 60% in size
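Step 1: seed 2,000 HEK293T ELG1-luciferase cells per well. Step 2: add compound or DMSO, incubate 16 hr at 37 °C. Step 3: ONE-Glo, 30 min at room temperature, read luminescence.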
SMN2 splice up – enhancers of SMN2 splice variant expression; 2.8% of 210,000 active; HEK293 SMN2-luciferase splicing reporter, luminescence, 30-36 h; Potency, µM (highest dose often 46.1 µM), for the others: at the highest dose activity change, positive = activation, hits mostly activators; note: % of control where 0% means no effect; nearly all actives have a fitted effect of over 55% in size
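qHTS luciferase splicing reporter: luminescence rises when SMN2 exon 7 is included in transfected HEK293 cells. Compound exposure lasted 30-36 h at 37C, with 4.5 mM final sodium butyrate as control, followed by a ONE-Glo read.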
NPC1 prom act – NPC1 promoter activation | Huh7 NPC1 promoter luciferase reporter, 24 h | Potency, µM (titrated, usually from 9.22 µM), for the others: at the highest dose activation, actives largely listed as activators | 2.4% of 320,000 active | AID 485313; note: % of control where 0% means no effect; nearly all actives have a fitted effect of over 60% in size
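Huh7 cells stably carrying NPC1 promoter–luciferase, plated in Opti-MEM with 10% FBS for 2 h, were exposed to compound in DMSO for 24 h at 37 °C; luciferase reagent was added for 10 min and luminescence read.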
* marks the source's active call; other numbers are inactive results; [ ] = another dose, or the depositor's remark. Only some compounds are listed: those with a hit (about 7.3% of all), similar ones and a draw of the others. Calls come from the whole dose curve; as a rule, active = well fitted curve in the direction sought with a large enough effect; inconclusive = small, poorly fitted or top-dose-only effect, or another doubt; inactive = no such curve, though single readings can be large; an effect the other way counts as inactive or inconclusive. Potency is the fitted concentration of half-maximal effect.

`O=C(/C=C/c1ccccc1Cl)NCCc1ccccc1` gave FLuc counter 19µM*, KinaseGlo FLuc -7.6%, Rab9 prom act inconclusive, ELG1 genotoxic 10.0%, SMN2 splice up inconclusive and NPC1 prom act inconclusive.
Screening Cc1ccc(OCc2cc(=O)n3ccsc3n2)c(NC(=O)c2ccco2)c1 returned FLuc counter -4.0%.
`O=C(NC(C(=O)c1ccccc1)N1CCOCC1)c1cccs1` (configuration not stated) gave FLuc counter 1.0%, KinaseGlo FLuc 2.8%, Rab9 prom act 24.0%, ELG1 genotoxic 13.5%, SMN2 splice up inconclusive and NPC1 prom act 28.6%.
`COc1cccc(-c2cc(C(=O)NCCc3ccc(C)cc3)[nH]n2)c1` gave FLuc counter -15.9%.
Screening COc1ccc(CCNC(=O)c2ccc(Cl)cc2Cl)cc1 returned FLuc counter 16.9µM*, KinaseGlo FLuc -0.2%, Rab9 prom act -2.1%, ELG1 genotoxic -3.2%, SMN2 splice up -16.7% and NPC1 prom act 0.5%.
CCOC(=O)c1cc(-c2ccc(OC)cc2)n[nH]1 was read as FLuc counter 16.9µM*, Rab9 prom act inconclusive, ELG1 genotoxic inconclusive and NPC1 prom act inconclusive.
`COc1ccc(/C(N)=N/OC(=O)c2cccs2)cc1OC` gave FLuc counter 4.9%, KinaseGlo FLuc -4.3%, Rab9 prom act -11.3%, ELG1 genotoxic 3.0% and NPC1 prom act -7.4%.
O=C(Cl)c1cccc([N+](=O)[O-])c1 was read as SMN2 splice up 12.7%.
Screening CC1CCN(S(=O)(=O)c2ccc3c(c2)c(=O)c(C(=O)NCc2ccc(Cl)cc2)cn3C)CC1 returned FLuc counter -4.1% and SMN2 splice up 5.4%.
Screening O=C(O)/C=C/c1ccc(/C=C/C(=O)O)cc1 returned SMN2 splice up 8.1%.
`CCN1C(=O)/C(=C/c2ccc(N3CCCC3)cc2)NC1=S` gave FLuc counter 19µM*, KinaseGlo FLuc -0.1%, Rab9 prom act 0.2%, ELG1 genotoxic -2.6%, SMN2 splice up -17.7% and NPC1 prom act -3.1%.
Cc1ccc(O)c(NC(=O)c2noc(C(C)C)c2[N+](=O)[O-])c1 was read as FLuc counter 19µM*, KinaseGlo FLuc -1.1%, Rab9 prom act -2.8%, ELG1 genotoxic inconclusive, SMN2 splice up 29.5% and NPC1 prom act -1.7%.
Screening O=C(Nc1nc2ccccc2n1CCOc1ccccc1Cl)c1ccccc1 returned FLuc counter 4.78µM* and SMN2 splice up 17.9%.
For COc1ccc(OC)c(S(=O)(=O)Nc2cccc(F)c2)c1 the results were FLuc counter -0.8%, KinaseGlo FLuc -4.2%, Rab9 prom act -1.3%, ELG1 genotoxic -3.2%, SMN2 splice up inconclusive and NPC1 prom act -0.9%.
Screening N#C/C(=C\c1ccccc1)c1nc2ncccc2[nH]1 returned FLuc counter 13.5µM*, KinaseGlo FLuc -1.0%, Rab9 prom act 4.7%, ELG1 genotoxic 4.2%, SMN2 splice up 2.4% and NPC1 prom act -3.3%.
O=C(Nc1ccc2c(c1)OCO2)c1cccs1 was read as FLuc counter 13.5µM*, KinaseGlo FLuc 8.91µM* and SMN2 splice up inconclusive.
Screening C[C@@H]1[C@H](C)CC[C@@]2(C(=O)O[C@H]3O[C@@H](CO[C@H]4O[C@@H](CO)[C@@H](O[C@H]5O[C@@H](C)[C@@H](O)[C@@H](O)[C@@H]5O)[C@@H](O)[C@@H]4O)[C@@H](O)[C@@H](O)[C@@H]3O)CC[C@]3(C)C(=CC[C@H]4[C@@]5(C)C[C@@H](O)[C@@H](O)[C@](C)(CO)[C@@H]5CC[C@@]43C)[C@@H]12 returned KinaseGlo FLuc -0.4%[17.1 µM] and SMN2 splice up 11.7%[20.6 µM].
For O=C(NC1CCCCC1)c1ccc(CS(=O)(=O)Cc2ccccc2F)o1 the results were FLuc counter -3.3%, KinaseGlo FLuc -3.9%, Rab9 prom act 21.5%, ELG1 genotoxic 8.1%, SMN2 splice up 10µM* and NPC1 prom act 10.7%.
CC1(C(=O)NCCN2CCOCC2)C=CCN1C(=O)c1ccccc1 (configuration not stated) was read as FLuc counter 23.9µM*, KinaseGlo FLuc -2.7%, Rab9 prom act 27.5%, ELG1 genotoxic 16.6%, SMN2 splice up inconclusive and NPC1 prom act 11.7%.
COc1cccc(CNC(=O)c2cccc(-n3c(C)nc4cccnc43)c2)c1OC was read as FLuc counter -2.3%.
Screening Cc1cc(=O)oc2cc(NC(=O)CCOc3ccccc3)ccc12 returned FLuc counter -2.4%, Rab9 prom act 26.7%, ELG1 genotoxic inconclusive and NPC1 prom act 23.4%.
Screening COCCCNC(=O)c1c(NC(=O)Cc2coc3c(C)c(C)ccc23)sc2c1CCCC2 returned FLuc counter -11.2% and SMN2 splice up -1.2%.
CCCn1c(-c2ccc(F)cc2)nc2c(NC(C)CCCN(CC)CC)nc(C)nc21 (configuration not stated) was read as KinaseGlo FLuc -2.5% and SMN2 splice up -2.4%.
`CCOC(=O)c1oc2ccccc2c1NC(=O)CN1CCN(C)CC1` gave FLuc counter 10.1%, KinaseGlo FLuc 10.6%, Rab9 prom act -9.8%, ELG1 genotoxic 2.8%, SMN2 splice up -2.2% and NPC1 prom act -0.1%.
Cc1ccccc1-c1cc2nc(-c3ccc([N+](=O)[O-])cc3)cc(=O)n2[nH]1 was read as FLuc counter inconclusive, KinaseGlo FLuc 0.6%, Rab9 prom act -1.7%, ELG1 genotoxic 0.5% and NPC1 prom act -2.5%.
Screening CCOc1ccccc1CNC(=O)C1CCCN(c2ncnc3onc(-c4ccc(F)cc4)c23)C1 (configuration not stated) returned FLuc counter -8.7%.
COc1ccc(/C=C2\SC(=O)N(CCNC(=O)C3=COCCO3)C2=O)cc1 was read as FLuc counter inconclusive, Rab9 prom act 28.1%, ELG1 genotoxic 16.4µM* and NPC1 prom act 2.1%.
For O=C(c1cc(COc2cccc(C(F)(F)F)c2)on1)N1C[C@H]2CC[C@H]1C2 the results were FLuc counter 15.1µM*, Rab9 prom act 2.24µM*, ELG1 genotoxic inconclusive and NPC1 prom act 2.82µM*.
For CCOc1c2ccc(C(=O)N[C@H](C)C3CCCCC3)cc2nn1CCOC the results were FLuc counter 2.3%, KinaseGlo FLuc -0.3%, Rab9 prom act 2.7%, ELG1 genotoxic -1.0%, SMN2 splice up 12.2% and NPC1 prom act -3.2%.
For CC(C)(C)c1ccc(OCC(=O)NNC(=S)NC(=O)c2ccco2)c(Br)c1 the results were FLuc counter 9.53µM*, Rab9 prom act 2.8%, ELG1 genotoxic 1.2% and NPC1 prom act -3.9%.
CCOc1cc(/C=C2\C(=O)NN(c3ccccc3)C2=O)cc([N+](=O)[O-])c1O was read as FLuc counter 16.9µM*, KinaseGlo FLuc -2.7%, Rab9 prom act 0.6%, ELG1 genotoxic 17.6%, SMN2 splice up 22.8% and NPC1 prom act -2.2%.
